{"source": "the supplement of paper PMC8728848", "binders": {"B1": {"name": "StcE (Escherichia coli), O82882.2 (protein)", "chain": "ADNNSAIYFNTSQPINDLQGSLAAEVKFAQSQILPAHPKEGDSQPHLTSLRKSLLLVRPVKADDKTPVQVEARDDNNKILGTLTLYPPSSLPDTIYHLDGVPEGGIDFTPHNGTKKIINTVAEVNKLSDASGSSIHSHLTNNALVEIHTANGRWVRDIYLPQGPDLEGKMVRFVSSAGYSSTVFYGDRKVTLSVGNTLLFKYVNGQWFRSGELENNRITYAQHIWSAELPAHWIVPGLNLVIKQGNLSGRLNDIKIGAPGELLLHTIDIGMLTTPRDRFDFAKDKEAHREYFQTIPVSRMIVNNYAPLHLKEVMLPTGELLTDMDPGNGGWHSGTMRQRIGKELVSHGIDNANYGLNSTAGLGENSHPYVVAQLAAHNSRGNYANGIQVHGGSGGGGIVTLDSTLGNEFSHEVGHNYGLGHYVDGFKGSVHRSAENNNSTWGWDGDKKRFIPNFYPSQTNEKSCLNNQCQEPFDGHKFGFDAMAGGSPFSAANRFTMYTPNSSAIIQRFFENKAVFDSRSSTGFSKWNADTQEMEPYEHTIDRAEQITASVNELSESKMAELMAEYAVVKVHMWNGNWTRNIYIPTASADNRGSILTINHEAGYNSYLFINGDEKVVSQGYKKSFVSDGQFWKERDVVDTREARKPEQFGVPVTTLVGYYDPEGTLSSYIYPAMYGAYGFTYSDDSQNLSDNDCQLQVDTKEGQLRFRLANHRANNTVMNKFHINVPTESQPTQATLVCNNKILDTKSLTPAPEGLTYTVNGQALPAKENEGCIVSVNSGKRYCLPVGQRSGYSLPDWIVGQEVYVDSGAKAKVLLSDWDNLSYNRIGEFVGNVNPADMKKVKAWNGQYLDFSKPRSMRVVYK"}}, "assay_in_all_cases": "glycan array binding signal (z-score within array); higher = stronger binding", "settings_in_all_cases": "glycan notation: IUPAC condensed, linker removed", "key": {"[1]": {"target": "Fuc(a1-2)Gal(b1-3)GalNAc(a1-3)[Fuc(a1-2)]Gal(b1-4)Glc", "in_short": "(§1)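 The binding signal is a Z-score computed within each array. Data were drawn from 3228 arrays in the Consortium for Functional Glycomics database, restricted to those with a known protein sequence. Scores were averaged over arrays of the same protein sequence at different concentrations or buffers, and over linkers, and negative values can be taken as non-binding.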"}, "[2]": {"target": "Fuc(a1-2)Gal(b1-3)GlcNAc(b1-3)Gal(b1-4)Glc", "in_short": "as §1"}, "[3]": {"target": "Fuc(a1-2)Gal(b1-3)[Fuc(a1-4)]GlcNAc(b1-3)[Fuc(a1-3)[Gal(b1-4)]GlcNAc(b1-6)]Gal(b1-4)Glc", "in_short": "as §1"}, "[4]": {"target": "Fuc(a1-2)Gal(b1-4)GlcNAc(b1-2)Man", "in_short": "as §1"}, "[5]": {"target": "Fuc(a1-2)Gal(b1-4)GlcNAc(b1-2)Man(a1-3)[Fuc(a1-2)Gal(b1-4)GlcNAc(b1-2)Man(a1-6)]Man(b1-4)GlcNAc(b1-4)[Fuc(a1-6)]GlcNAc", "in_short": "as §1"}, "[6]": {"target": "Fuc(a1-2)Gal(b1-4)GlcNAc(b1-3)[Fuc(a1-2)Gal(b1-4)GlcNAc(b1-6)]GalNAc", "in_short": "as §1"}, "[7]": {"target": "Fuc(a1-2)Gal(b1-4)[Fuc(a1-3)]GlcNAc(b1-3)Gal(b1-4)[Fuc(a1-3)]GlcNAc", "in_short": "as §1"}, "[8]": {"target": "Fuc(a1-2)Gal6S(b1-3)GlcNAc6S", "in_short": "as §1"}, "[9]": {"target": "Fuc(a1-2)[GalNAc(a1-3)]Gal(b1-3)GlcNAc(b1-2)Man(a1-3)[Fuc(a1-2)[GalNAc(a1-3)]Gal(b1-3)GlcNAc(b1-2)Man(a1-6)]Man(b1-4)GlcNAc(b1-4)[Fuc(a1-6)]GlcNAc", "in_short": "as §1"}, "[10]": {"target": "Fuc(a1-2)[GalNAc(a1-3)]Gal(b1-3)GlcNAc(b1-3)GalNAc", "in_short": "as §1"}, "[11]": {"target": "Fuc(a1-2)[GalNAc(a1-3)]Gal(b1-4)GlcNAc(b1-2)Man(a1-3)[Fuc(a1-2)[GalNAc(a1-3)]Gal(b1-4)GlcNAc(b1-2)Man(a1-6)]Man(b1-4)GlcNAc(b1-4)[Fuc(a1-6)]GlcNAc", "in_short": "as §1"}, "[12]": {"target": "Fuc(a1-3)[Gal(b1-4)]GlcNAc(b1-2)Man(a1-3)[Fuc(a1-3)[Gal(b1-4)]GlcNAc(b1-2)Man(a1-6)]Man(b1-4)GlcNAc(b1-4)[Fuc(a1-6)]GlcNAc", "in_short": "as §1"}, "[13]": {"target": "Fuc(a1-3)[GalNAc3S(b1-4)]GlcNAc", "in_short": "as §1"}, "[14]": {"target": "Gal(a1-3)Gal(b1-3)[Fuc(a1-4)]GlcNAc(b1-2)Man(a1-3)[Gal(a1-3)Gal(b1-3)[Fuc(a1-4)]GlcNAc(b1-2)Man(a1-6)]Man(b1-4)GlcNAc(b1-4)GlcNAc", "in_short": "as §1"}, "Gal(a1-3)Gal(b1-4)Glc": {"target": "Gal(a1-3)Gal(b1-4)Glc", "in_short": "as §1"}, "[15]": {"target": "Gal(a1-3)Gal(b1-4)[Fuc(a1-3)]GlcNAc", "in_short": "as §1"}, "Gal(a1-4)Gal(b1-4)GlcNAc": {"target": "Gal(a1-4)Gal(b1-4)GlcNAc", "in_short": "as §1"}, "Gal(b1-2)Gal": {"target": "Gal(b1-2)Gal", "in_short": "as §1"}, "[16]": {"target": "Gal(b1-3)GalNAc(a1-3)[Fuc(a1-2)]Gal(b1-4)GlcNAc", "in_short": "as §1"}, "[17]": {"target": "Gal(b1-3)GlcNAc(a1-3)Gal(b1-4)GlcNAc", "in_short": "as §1"}, "[18]": {"target": "Gal(b1-3)GlcNAc(b1-3)Gal(b1-3)GlcNAc", "in_short": "as §1"}, "[19]": {"target": "Gal(b1-3)[Fuc(a1-4)]GlcNAc(b1-2)Man(a1-3)[Gal(b1-3)[Fuc(a1-4)]GlcNAc(b1-2)Man(a1-6)]Man(b1-4)GlcNAc(b1-4)[Fuc(a1-6)]GlcNAc", "in_short": "as §1"}, "Gal(b1-4)GlcNAc(b1-2)Man": {"target": "Gal(b1-4)GlcNAc(b1-2)Man", "in_short": "as §1"}, "Gal3S6S(b1-4)GlcNAc": {"target": "Gal3S6S(b1-4)GlcNAc", "in_short": "as §1"}, "Gal6S(b1-4)Glc": {"target": "Gal6S(b1-4)Glc", "in_short": "as §1"}, "[20]": {"target": "GlcNAc(a1-4)Gal(b1-4)GlcNAc(b1-3)Gal(b1-4)[Fuc(a1-3)]GlcNAc(b1-3)Gal(b1-4)[Fuc(a1-3)]GlcNAc", "in_short": "as §1"}, "[21]": {"target": "GlcNAc(b1-2)Man(a1-3)[GlcNAc(b1-4)][GlcNAc(b1-2)Man(a1-6)]Man(b1-4)GlcNAc(b1-4)GlcNAc", "in_short": "as §1"}, "GlcNAc(b1-3)Gal": {"target": "GlcNAc(b1-3)Gal", "in_short": "as §1"}, "[22]": {"target": "Kdn(a2-3)Gal(b1-4)[Fuc(a1-3)]GlcNAc", "in_short": "as §1"}, "[23]": {"target": "Man(a1-2)Man(a1-2)Man(a1-3)Man", "in_short": "as §1"}, "[24]": {"target": "Man(a1-2)Man(a1-6)[Man(a1-3)]Man(a1-6)[Man(a1-2)Man(a1-2)Man(a1-3)]Man", "in_short": "as §1"}, "[25]": {"target": "Man(a1-3)[Man(a1-6)]Man(a1-6)[Man(a1-3)]Man(b1-4)GlcNAc(b1-4)GlcNAc", "in_short": "as §1"}, "[26]": {"target": "Man(a1-3)[Man(a1-6)]Man(b1-4)GlcNAc(b1-4)[Fuc(a1-6)]GlcNAc", "in_short": "as §1"}, "[27]": {"target": "Neu5Ac(a2-3)Gal(b1-3)GlcNAc(b1-2)Man(a1-3)[GlcNAc(b1-4)][Neu5Ac(a2-3)Gal(b1-3)GlcNAc(b1-2)Man(a1-6)]Man(b1-4)GlcNAc(b1-4)GlcNAc", "in_short": "as §1"}, "[28]": {"target": "Neu5Ac(a2-3)Gal(b1-3)[Fuc(a1-4)]GlcNAc(b1-3)Gal(b1-3)[Fuc(a1-4)]GlcNAc", "in_short": "as §1"}, "[29]": {"target": "Neu5Ac(a2-3)Gal(b1-3)[Neu5Ac(a2-6)]GalNAc", "in_short": "as §1"}, "[30]": {"target": "Neu5Ac(a2-3)Gal(b1-4)GlcNAc(b1-3)Gal(b1-4)[Fuc(a1-3)]GlcNAc", "in_short": "as §1"}, "[31]": {"target": "Neu5Ac(a2-3)Gal(b1-4)[Fuc(a1-3)]GlcNAc6S", "in_short": "as §1"}, "[32]": {"target": "Neu5Ac(a2-6)Gal(b1-4)GlcNAc(b1-3)GalNAc", "in_short": "as §1"}, "[33]": {"target": "Neu5Ac(a2-6)GlcNAc(b1-4)GlcNAc", "in_short": "as §1"}, "[34]": {"target": "Neu5Gc(a2-3)Gal(b1-4)GlcNAc", "in_short": "as §1"}}, "note": "Only a selection was taken, and the strongest signals are over-represented in it overall."}
{"binder": "B1", "values": [{"measurement": "glycan array binding signal (z-score)", "setting": "[1]", "result": -0.142}, {"measurement": "glycan array binding signal (z-score)", "setting": "[2]", "result": -0.144}, {"measurement": "glycan array binding signal (z-score)", "setting": "[3]", "result": -0.147}, {"measurement": "glycan array binding signal (z-score)", "setting": "[4]", "result": -0.132}, {"measurement": "glycan array binding signal (z-score)", "setting": "[5]", "result": 1.14}, {"measurement": "glycan array binding signal (z-score)", "setting": "[6]", "result": 2.85}, {"measurement": "glycan array binding signal (z-score)", "setting": "[7]", "result": -0.122}, {"measurement": "glycan array binding signal (z-score)", "setting": "[8]", "result": 5.23}, {"measurement": "glycan array binding signal (z-score)", "setting": "[9]", "result": 0.015}, {"measurement": "glycan array binding signal (z-score)", "setting": "[10]", "result": -0.096}, {"measurement": "glycan array binding signal (z-score)", "setting": "[11]", "result": -0.164}, {"measurement": "glycan array binding signal (z-score)", "setting": "[12]", "result": -0.117}, {"measurement": "glycan array binding signal (z-score)", "setting": "[13]", "result": -0.164}, {"measurement": "glycan array binding signal (z-score)", "setting": "[14]", "result": 4.13}, {"measurement": "glycan array binding signal (z-score)", "setting": "Gal(a1-3)Gal(b1-4)Glc", "result": -0.25}, {"measurement": "glycan array binding signal (z-score)", "setting": "[15]", "result": 0.116}, {"measurement": "glycan array binding signal (z-score)", "setting": "Gal(a1-4)Gal(b1-4)GlcNAc", "result": -0.215}, {"measurement": "glycan array binding signal (z-score)", "setting": "Gal(b1-2)Gal", "result": 0.601}, {"measurement": "glycan array binding signal (z-score)", "setting": "[16]", "result": -0.17}, {"measurement": "glycan array binding signal (z-score)", "setting": "[17]", "result": -0.109}, {"measurement": "glycan array binding signal (z-score)", "setting": "[18]", "result": -0.142}, {"measurement": "glycan array binding signal (z-score)", "setting": "[19]", "result": 4.66}, {"measurement": "glycan array binding signal (z-score)", "setting": "Gal(b1-4)GlcNAc(b1-2)Man", "result": -0.167}, {"measurement": "glycan array binding signal (z-score)", "setting": "Gal3S6S(b1-4)GlcNAc", "result": -0.175}, {"measurement": "glycan array binding signal (z-score)", "setting": "Gal6S(b1-4)Glc", "result": 0.013}, {"measurement": "glycan array binding signal (z-score)", "setting": "[20]", "result": 3.96}, {"measurement": "glycan array binding signal (z-score)", "setting": "[21]", "result": -0.167}, {"measurement": "glycan array binding signal (z-score)", "setting": "GlcNAc(b1-3)Gal", "result": 0.13}, {"measurement": "glycan array binding signal (z-score)", "setting": "[22]", "result": -0.152}, {"measurement": "glycan array binding signal (z-score)", "setting": "[23]", "result": -0.442}, {"measurement": "glycan array binding signal (z-score)", "setting": "[24]", "result": -0.148}, {"measurement": "glycan array binding signal (z-score)", "setting": "[25]", "result": -0.198}, {"measurement": "glycan array binding signal (z-score)", "setting": "[26]", "result": -0.049}, {"measurement": "glycan array binding signal (z-score)", "setting": "[27]", "result": -0.142}, {"measurement": "glycan array binding signal (z-score)", "setting": "[28]", "result": 4.08}, {"measurement": "glycan array binding signal (z-score)", "setting": "[29]", "result": 8.93}, {"measurement": "glycan array binding signal (z-score)", "setting": "[30]", "result": -0.162}, {"measurement": "glycan array binding signal (z-score)", "setting": "[31]", "result": 2.84}, {"measurement": "glycan array binding signal (z-score)", "setting": "[32]", "result": 2.78}, {"measurement": "glycan array binding signal (z-score)", "setting": "[33]", "result": -0.156}, {"measurement": "glycan array binding signal (z-score)", "setting": "[34]", "result": -0.113}]}
